# Experimental data taken from PMC7862700, “An all-to-all approach to the identification of sequence-specific readers for epigenetic DNA modifications on cytosine”.
# How the values were obtained:
# Test in all cases: DAPPL (digital affinity profiling via proximity ligation, sequencing); 10 mM Tris-HCl pH 7.5, 50 mM NaCl, 1 mM DTT, 4% glycerol, room temperature, 30 min; GST-TFs on glutathione beads, 16-mer random dsDNA library, 0.1% formaldehyde crosslink after washing; high values mean tight binding
# FLI1 = biological target: T1, FLI1 (Homo sapiens, UniProt Q01543 1-452); conditions: protein: recombinant; tags: N-terminal GST; dsDNA, one strand shown
# T1 sequence: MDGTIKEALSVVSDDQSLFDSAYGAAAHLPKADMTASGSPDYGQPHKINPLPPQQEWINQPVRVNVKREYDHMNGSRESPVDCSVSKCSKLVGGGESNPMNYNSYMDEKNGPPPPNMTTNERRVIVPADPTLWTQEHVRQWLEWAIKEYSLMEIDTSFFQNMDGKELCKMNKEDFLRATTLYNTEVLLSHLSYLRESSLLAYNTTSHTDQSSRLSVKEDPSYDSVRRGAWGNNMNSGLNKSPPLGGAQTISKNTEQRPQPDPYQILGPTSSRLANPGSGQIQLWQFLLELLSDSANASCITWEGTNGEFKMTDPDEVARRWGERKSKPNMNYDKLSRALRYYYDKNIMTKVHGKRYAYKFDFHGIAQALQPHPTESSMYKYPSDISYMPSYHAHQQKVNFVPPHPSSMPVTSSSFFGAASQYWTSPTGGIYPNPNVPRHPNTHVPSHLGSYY
# Method in brief: (§1)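 GST fusions of human transcription factors were expressed in yeast and captured with glutathione beads. Once given DNA barcodes and pooled alongside a tag-only sample, they were incubated for 30 min at room temperature with 200 nmole of a random double-stranded 16-mer DNA library in Tris/NaCl/DTT/glycerol buffer, then washed, crosslinked (0.1% formaldehyde), proximity-ligated, PCR-amplified and sequenced on an Illumina NextSeq500. The binding signal of each hexamer is its read frequency for a factor divided by its frequency for the tag-only sample.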
# ELK1 = biological target: T2, ELK1 (Homo sapiens, UniProt P19419 1-428); conditions: protein: recombinant; tags: N-terminal GST; dsDNA, one strand shown
# T2 sequence: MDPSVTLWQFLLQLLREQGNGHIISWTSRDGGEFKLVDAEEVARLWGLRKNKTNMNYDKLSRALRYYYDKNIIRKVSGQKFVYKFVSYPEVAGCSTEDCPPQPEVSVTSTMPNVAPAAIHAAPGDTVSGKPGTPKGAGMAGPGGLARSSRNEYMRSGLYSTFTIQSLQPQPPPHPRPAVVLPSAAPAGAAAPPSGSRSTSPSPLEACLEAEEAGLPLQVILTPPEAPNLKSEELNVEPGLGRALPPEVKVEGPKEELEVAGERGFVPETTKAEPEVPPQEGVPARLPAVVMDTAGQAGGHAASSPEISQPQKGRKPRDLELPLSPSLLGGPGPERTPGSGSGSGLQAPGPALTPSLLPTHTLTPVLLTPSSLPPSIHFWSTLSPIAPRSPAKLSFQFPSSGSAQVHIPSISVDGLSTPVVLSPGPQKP
# Method in brief: as §1
# GABPA = biological target: T3, GABPA (Homo sapiens, UniProt Q06546 1-454); conditions: protein: recombinant; tags: N-terminal GST; dsDNA, one strand shown
# T3 sequence: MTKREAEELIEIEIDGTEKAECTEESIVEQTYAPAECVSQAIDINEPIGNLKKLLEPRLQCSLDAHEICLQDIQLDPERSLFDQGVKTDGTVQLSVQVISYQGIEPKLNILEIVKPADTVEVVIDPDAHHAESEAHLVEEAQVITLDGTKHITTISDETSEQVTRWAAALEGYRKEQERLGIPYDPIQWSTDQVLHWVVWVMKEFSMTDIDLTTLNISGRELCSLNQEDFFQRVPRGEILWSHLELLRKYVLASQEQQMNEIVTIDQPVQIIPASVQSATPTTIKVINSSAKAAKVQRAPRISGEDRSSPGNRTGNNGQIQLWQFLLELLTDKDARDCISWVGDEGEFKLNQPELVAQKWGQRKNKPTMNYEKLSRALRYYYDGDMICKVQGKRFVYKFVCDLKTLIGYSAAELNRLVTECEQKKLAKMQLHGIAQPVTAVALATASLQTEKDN
# Method in brief: as §1
# ERG = biological target: T4, ERG (Homo sapiens, UniProt P11308 1-479); conditions: protein: recombinant; tags: N-terminal GST; dsDNA, one strand shown
# T4 sequence: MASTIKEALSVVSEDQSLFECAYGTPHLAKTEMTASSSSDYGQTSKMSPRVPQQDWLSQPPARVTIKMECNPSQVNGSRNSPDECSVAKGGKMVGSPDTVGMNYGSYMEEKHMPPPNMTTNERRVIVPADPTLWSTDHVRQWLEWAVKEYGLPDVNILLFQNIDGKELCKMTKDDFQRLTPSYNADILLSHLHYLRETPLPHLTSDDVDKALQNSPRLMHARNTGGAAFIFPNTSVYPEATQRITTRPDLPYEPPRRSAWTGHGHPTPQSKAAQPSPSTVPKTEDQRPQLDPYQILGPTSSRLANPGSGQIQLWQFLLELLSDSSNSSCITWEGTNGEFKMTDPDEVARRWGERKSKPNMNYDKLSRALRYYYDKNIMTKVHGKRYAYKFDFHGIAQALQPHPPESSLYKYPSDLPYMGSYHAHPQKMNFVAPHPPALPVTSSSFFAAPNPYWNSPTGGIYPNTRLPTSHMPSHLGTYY
# Method in brief: as §1
# ELF1 = ELF1 (Homo sapiens, UniProt P32519 1-619); conditions: protein: recombinant; tags: N-terminal GST; dsDNA, one strand shown
# Method in brief: as §1
# EHF = biological target: T5, EHF (Homo sapiens, UniProt Q9NZC4 1-300); conditions: protein: recombinant; tags: N-terminal GST; dsDNA, one strand shown
# T5 sequence: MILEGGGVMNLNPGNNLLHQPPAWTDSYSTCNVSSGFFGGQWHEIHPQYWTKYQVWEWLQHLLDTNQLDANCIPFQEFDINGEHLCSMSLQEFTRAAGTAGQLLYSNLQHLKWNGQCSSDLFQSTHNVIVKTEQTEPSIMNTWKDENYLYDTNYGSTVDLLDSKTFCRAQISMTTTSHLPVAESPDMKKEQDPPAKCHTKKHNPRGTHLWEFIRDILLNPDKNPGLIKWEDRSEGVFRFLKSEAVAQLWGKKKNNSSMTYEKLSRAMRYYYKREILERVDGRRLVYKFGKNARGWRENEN
# Method in brief: as §1
# SPI1 = SPI1 (Homo sapiens, UniProt P17947 1-270); conditions: protein: recombinant; tags: N-terminal GST; dsDNA, one strand shown
# Method in brief: as §1
# SPIB = SPIB (Homo sapiens, UniProt Q01892 1-262); conditions: protein: recombinant; tags: N-terminal GST; dsDNA, one strand shown
# Method in brief: as §1
# ELK3 = biological target: T6, ELK3 (Homo sapiens, UniProt P41970 1-407); conditions: protein: recombinant; tags: N-terminal GST; dsDNA, one strand shown
# T6 sequence: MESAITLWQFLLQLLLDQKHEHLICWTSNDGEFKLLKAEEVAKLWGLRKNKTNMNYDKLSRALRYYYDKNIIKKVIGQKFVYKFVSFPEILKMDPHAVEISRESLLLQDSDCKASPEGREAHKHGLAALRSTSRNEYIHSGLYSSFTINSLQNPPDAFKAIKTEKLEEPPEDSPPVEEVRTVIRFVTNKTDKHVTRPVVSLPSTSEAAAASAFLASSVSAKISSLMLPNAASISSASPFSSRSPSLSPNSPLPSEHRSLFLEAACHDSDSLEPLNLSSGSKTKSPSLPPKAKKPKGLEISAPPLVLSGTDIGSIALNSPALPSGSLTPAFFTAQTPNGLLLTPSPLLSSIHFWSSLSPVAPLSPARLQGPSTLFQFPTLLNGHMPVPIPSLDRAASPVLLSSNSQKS
# Method in brief: as §1
# FEV = biological target: T7, FEV (Homo sapiens, UniProt Q99581 1-238); conditions: protein: recombinant; tags: N-terminal GST; dsDNA, one strand shown
# T7 sequence: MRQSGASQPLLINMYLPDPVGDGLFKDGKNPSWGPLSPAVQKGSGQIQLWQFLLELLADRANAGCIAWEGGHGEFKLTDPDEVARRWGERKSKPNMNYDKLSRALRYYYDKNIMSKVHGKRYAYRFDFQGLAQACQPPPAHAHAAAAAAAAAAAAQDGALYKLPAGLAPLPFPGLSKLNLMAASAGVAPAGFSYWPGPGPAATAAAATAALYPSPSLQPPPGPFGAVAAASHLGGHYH
# Method in brief: as §1
# ETV5 = ETV5 (Homo sapiens, UniProt P41161 1-510); conditions: protein: recombinant; tags: N-terminal GST; dsDNA, one strand shown
# Method in brief: as §1
# HSF1 = HSF1 (Homo sapiens, UniProt Q00613 1-529); conditions: protein: recombinant; tags: N-terminal GST; chain copies: 3; dsDNA, one strand shown
# Method in brief: as §1
# SPIC = biological target: T8, SPIC (Homo sapiens, UniProt Q8N5J4 1-248); conditions: protein: recombinant; tags: N-terminal GST; dsDNA, one strand shown
# T8 sequence: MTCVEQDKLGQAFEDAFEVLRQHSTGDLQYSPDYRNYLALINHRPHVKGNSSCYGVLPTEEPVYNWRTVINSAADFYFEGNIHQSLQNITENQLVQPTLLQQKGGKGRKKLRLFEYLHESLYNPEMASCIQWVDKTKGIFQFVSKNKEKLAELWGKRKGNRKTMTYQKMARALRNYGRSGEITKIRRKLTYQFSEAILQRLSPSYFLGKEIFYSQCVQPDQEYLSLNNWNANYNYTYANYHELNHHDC
# Method in brief: as §1
# ELF4 = ELF4 (Homo sapiens, UniProt Q99607 1-663); conditions: protein: recombinant; tags: N-terminal GST; dsDNA, one strand shown
# Method in brief: as §1
# ELK4 = biological target: T9, ELK4 (Homo sapiens, UniProt P28324-2 1-405); conditions: protein: recombinant; tags: N-terminal GST; dsDNA, one strand shown
# T9 sequence: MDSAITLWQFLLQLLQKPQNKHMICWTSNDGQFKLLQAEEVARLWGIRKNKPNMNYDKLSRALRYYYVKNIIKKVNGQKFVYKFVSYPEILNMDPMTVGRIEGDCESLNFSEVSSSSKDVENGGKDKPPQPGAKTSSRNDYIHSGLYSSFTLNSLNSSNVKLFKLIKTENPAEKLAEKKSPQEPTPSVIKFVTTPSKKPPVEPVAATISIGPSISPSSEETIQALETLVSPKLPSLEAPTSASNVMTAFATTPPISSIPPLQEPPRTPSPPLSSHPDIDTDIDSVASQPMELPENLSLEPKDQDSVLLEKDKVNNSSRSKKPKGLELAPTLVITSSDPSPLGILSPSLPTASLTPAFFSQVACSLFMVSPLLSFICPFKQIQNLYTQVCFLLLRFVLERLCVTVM
# Method in brief: as §1
# ETV2 = biological target: T10, ETV2 (Homo sapiens, UniProt O00321 1-342); conditions: protein: recombinant; tags: N-terminal GST; dsDNA, one strand shown
# T10 sequence: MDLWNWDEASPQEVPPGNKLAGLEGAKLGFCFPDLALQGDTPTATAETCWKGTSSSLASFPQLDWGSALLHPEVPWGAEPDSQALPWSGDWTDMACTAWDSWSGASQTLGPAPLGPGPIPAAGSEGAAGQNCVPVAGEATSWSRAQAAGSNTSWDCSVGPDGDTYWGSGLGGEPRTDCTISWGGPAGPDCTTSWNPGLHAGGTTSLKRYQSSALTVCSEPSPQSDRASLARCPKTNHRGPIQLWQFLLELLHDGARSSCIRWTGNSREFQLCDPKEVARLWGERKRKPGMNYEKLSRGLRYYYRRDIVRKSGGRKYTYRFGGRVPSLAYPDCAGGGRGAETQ
# Method in brief: as §1
# ELF3 = biological target: T11, ELF3 (Homo sapiens, UniProt P78545 1-371); conditions: protein: recombinant; tags: N-terminal GST; dsDNA, one strand shown
# T11 sequence: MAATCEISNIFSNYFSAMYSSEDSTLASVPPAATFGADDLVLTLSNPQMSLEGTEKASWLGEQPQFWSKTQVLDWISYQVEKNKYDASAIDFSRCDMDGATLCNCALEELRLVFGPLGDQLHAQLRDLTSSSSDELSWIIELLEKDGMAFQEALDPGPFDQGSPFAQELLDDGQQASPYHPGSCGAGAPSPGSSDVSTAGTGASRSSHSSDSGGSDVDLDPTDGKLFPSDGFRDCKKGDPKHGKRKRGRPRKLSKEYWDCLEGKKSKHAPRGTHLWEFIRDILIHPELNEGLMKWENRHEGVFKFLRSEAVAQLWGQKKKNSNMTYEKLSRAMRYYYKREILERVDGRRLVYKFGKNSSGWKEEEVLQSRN
# Method in brief: as §1
# CRX = CRX (Homo sapiens, UniProt O43186 1-299); conditions: protein: recombinant; tags: N-terminal GST; dsDNA, one strand shown
# Method in brief: as §1
# ETV1 = ETV1 (Homo sapiens, UniProt P50549 1-477); conditions: protein: recombinant; tags: N-terminal GST; dsDNA, one strand shown
# Method in brief: as §1
# Chain of CRX (O43186 whole entry): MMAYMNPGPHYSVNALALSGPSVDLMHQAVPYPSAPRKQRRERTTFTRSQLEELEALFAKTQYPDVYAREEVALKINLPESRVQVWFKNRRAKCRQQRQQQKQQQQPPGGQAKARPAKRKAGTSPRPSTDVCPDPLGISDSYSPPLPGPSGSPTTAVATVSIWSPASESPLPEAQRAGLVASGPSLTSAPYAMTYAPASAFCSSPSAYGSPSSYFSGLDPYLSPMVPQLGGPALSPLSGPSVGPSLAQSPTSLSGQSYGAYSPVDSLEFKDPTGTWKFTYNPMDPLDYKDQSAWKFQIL
# Chain of HSF1 (Q00613 whole entry): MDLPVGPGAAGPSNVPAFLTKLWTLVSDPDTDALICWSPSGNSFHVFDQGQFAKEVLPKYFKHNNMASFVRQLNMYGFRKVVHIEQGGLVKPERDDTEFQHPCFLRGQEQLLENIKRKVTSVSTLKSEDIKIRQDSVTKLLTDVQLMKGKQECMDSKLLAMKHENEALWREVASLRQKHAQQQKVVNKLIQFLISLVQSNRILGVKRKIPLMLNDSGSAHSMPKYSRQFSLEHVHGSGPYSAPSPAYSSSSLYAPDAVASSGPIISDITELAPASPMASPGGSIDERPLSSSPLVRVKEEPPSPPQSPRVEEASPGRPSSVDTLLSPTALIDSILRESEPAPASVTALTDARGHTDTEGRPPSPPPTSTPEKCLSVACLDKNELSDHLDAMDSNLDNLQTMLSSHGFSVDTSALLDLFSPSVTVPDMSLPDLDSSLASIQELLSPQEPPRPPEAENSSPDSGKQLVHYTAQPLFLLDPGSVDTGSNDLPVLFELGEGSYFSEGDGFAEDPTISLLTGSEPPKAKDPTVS
# Chain of ELF1 (P32519 whole entry): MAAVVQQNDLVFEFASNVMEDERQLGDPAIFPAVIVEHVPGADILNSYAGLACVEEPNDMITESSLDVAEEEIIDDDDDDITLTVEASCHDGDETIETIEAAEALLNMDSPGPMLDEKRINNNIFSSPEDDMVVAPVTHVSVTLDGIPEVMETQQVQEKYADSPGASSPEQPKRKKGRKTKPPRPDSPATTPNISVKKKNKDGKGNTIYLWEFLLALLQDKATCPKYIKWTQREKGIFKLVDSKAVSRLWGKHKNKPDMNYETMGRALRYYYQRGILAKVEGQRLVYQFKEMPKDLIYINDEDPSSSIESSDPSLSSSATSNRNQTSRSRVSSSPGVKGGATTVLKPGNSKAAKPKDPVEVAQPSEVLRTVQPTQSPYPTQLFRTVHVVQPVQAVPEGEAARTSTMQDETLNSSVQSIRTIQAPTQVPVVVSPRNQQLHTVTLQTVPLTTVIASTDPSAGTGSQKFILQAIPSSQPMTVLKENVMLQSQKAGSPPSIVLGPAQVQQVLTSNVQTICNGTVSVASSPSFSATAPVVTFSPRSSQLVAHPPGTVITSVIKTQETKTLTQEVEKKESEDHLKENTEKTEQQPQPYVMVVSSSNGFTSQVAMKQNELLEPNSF
# Chain of ELF4 (Q99607 whole entry): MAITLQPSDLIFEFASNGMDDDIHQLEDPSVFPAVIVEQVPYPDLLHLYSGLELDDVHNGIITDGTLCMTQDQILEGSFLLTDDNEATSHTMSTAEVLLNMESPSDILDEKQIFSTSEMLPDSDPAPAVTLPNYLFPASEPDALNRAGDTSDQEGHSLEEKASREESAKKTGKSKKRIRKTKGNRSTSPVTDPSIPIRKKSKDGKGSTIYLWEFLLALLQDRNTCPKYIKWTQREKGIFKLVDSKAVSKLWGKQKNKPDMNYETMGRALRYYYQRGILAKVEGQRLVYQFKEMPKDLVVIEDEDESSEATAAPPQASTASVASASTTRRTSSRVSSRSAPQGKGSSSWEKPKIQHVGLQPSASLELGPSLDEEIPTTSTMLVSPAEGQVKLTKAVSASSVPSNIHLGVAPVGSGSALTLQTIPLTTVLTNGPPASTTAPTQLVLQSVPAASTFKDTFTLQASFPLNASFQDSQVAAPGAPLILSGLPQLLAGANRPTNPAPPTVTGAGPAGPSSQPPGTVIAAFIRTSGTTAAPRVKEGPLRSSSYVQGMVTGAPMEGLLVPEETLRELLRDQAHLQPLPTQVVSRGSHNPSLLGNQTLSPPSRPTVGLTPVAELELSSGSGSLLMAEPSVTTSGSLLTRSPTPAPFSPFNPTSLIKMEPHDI
# Chain of ETV5 (P41161 whole entry): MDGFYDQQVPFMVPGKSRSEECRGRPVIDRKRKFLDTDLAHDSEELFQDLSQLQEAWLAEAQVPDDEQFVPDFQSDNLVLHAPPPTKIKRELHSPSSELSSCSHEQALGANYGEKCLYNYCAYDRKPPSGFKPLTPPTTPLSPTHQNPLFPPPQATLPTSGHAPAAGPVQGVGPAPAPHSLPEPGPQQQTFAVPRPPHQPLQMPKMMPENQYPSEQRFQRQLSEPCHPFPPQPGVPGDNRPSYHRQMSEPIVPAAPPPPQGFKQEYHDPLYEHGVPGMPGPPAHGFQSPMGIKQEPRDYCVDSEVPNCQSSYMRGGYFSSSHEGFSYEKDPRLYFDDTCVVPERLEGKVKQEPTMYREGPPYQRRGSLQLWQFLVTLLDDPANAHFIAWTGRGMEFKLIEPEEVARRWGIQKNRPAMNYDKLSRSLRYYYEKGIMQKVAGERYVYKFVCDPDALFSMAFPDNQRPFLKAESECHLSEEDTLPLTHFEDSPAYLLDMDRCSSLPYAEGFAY
# Chain of ETV1 (P50549 whole entry): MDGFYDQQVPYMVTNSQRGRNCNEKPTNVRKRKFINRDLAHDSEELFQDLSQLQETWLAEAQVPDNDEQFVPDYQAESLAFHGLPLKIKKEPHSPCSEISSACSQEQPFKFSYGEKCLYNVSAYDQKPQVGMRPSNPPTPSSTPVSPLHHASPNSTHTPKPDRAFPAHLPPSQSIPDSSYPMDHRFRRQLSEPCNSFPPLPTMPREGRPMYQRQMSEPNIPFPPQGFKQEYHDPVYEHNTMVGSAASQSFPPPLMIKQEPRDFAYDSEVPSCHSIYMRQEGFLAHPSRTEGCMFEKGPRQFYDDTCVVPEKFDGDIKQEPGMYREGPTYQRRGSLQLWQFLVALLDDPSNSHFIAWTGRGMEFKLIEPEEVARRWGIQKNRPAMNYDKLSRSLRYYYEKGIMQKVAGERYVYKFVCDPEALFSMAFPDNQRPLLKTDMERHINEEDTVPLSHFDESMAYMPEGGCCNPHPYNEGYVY
# Chain of SPIB (Q01892 whole entry): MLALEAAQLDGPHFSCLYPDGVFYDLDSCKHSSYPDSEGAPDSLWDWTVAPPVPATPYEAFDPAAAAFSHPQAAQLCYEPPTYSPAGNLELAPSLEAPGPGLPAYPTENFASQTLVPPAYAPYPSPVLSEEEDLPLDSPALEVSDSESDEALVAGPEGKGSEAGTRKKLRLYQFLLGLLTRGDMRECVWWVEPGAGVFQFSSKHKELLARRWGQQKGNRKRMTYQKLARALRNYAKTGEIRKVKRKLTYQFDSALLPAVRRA
sequence,measurement,setting,value
ACTGAA,binding signal,FLI1,"1.07 fold enrichment (6-mer frequency, TF over GST control)"
same,binding signal,ELK1,"1.27 fold enrichment (6-mer frequency, TF over GST control)"
same,binding signal,GABPA,"1.24 fold enrichment (6-mer frequency, TF over GST control)"
same,binding signal,ERG,"1.11 fold enrichment (6-mer frequency, TF over GST control)"
same,binding signal,ELF1,"1.2 fold enrichment (6-mer frequency, TF over GST control)"
same,binding signal,EHF,"1.1 fold enrichment (6-mer frequency, TF over GST control)"
same,binding signal,SPI1,"1.23 fold enrichment (6-mer frequency, TF over GST control)"
same,binding signal,SPIB,"1.07 fold enrichment (6-mer frequency, TF over GST control)"
same,binding signal,ELK3,"1.09 fold enrichment (6-mer frequency, TF over GST control)"
same,binding signal,FEV,"1.19 fold enrichment (6-mer frequency, TF over GST control)"
same,binding signal,ETV5,"1.19 fold enrichment (6-mer frequency, TF over GST control)"
same,binding signal,HSF1,"1.08 fold enrichment (6-mer frequency, TF over GST control)"
same,binding signal,SPIC,"1.31 fold enrichment (6-mer frequency, TF over GST control)"
same,binding signal,ELF4,"1.13 fold enrichment (6-mer frequency, TF over GST control)"
same,binding signal,ELK4,"1.16 fold enrichment (6-mer frequency, TF over GST control)"
same,binding signal,ETV2,"1.05 fold enrichment (6-mer frequency, TF over GST control)"
same,binding signal,ELF3,"1.37 fold enrichment (6-mer frequency, TF over GST control)"
same,binding signal,CRX,"1.04 fold enrichment (6-mer frequency, TF over GST control)"
same,binding signal,ETV1,"1.19 fold enrichment (6-mer frequency, TF over GST control)"
